Hit rate of the full screen: of about 5,500 compounds, about 2,000 (36%) were called active. About 18% were inconclusive and are not listed. No stated cut-off is given here; in the data, active means normalized growth mostly below about 0.91 (no sharp cut-off); inconclusive means no clear call, values can overlap the other calls; inactive means mostly above about 0.92. The list shows a part of the results.
Assay: chemical genetic growth profiling, strain panel (AID 1159580);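 further: tested at 20 µM; growth read once vehicle control cultures reached saturation at 30 °C; 1 = growth at the plate median or of vehicle wells; lower values mean less growth of the strain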
Details: S. cerevisiae deletion strains, growth OD

Measured: normalized growth

CCOc1ccc2c(c1)C(C)=CC(C)(C)N2
inactive: locus YAL013W, strain DEP1, active compounds read low 0.99 | locus YAL021C, strain ccr4, active compounds read low 0.99 | locus YAL026C, strain drs2, active compounds read low 0.983 | locus YAL030W, strain snc1, active compounds read low 0.996 | locus YBL061C, strain skt5, active compounds read low 0.988 | locus YBR009C, strain hhf1, active compounds read low 0.996 | locus YBR021W, strain FUR4, active compounds read low 0.983 | locus YBR023C, strain chs3, active compounds read low 0.994 | locus YBR171W, strain sec66, active compounds read low 0.982 | locus YBR229C, strain ROT2, active compounds read low 0.986 | locus YBR231C, strain swc5, active compounds read low 0.991 | locus YBR279W, strain paf1, active compounds read low 0.99 | locus YCL011C, strain gbp2, active compounds read low 0.989 | locus YCL016C, strain dcc1, active compounds read low 0.995 | locus YCL029C, strain bik1, active compounds read low 0.959 | locus YCL061C, strain MRC1, active compounds read low 0.994 | locus YCL069W, strain vba3, active compounds read low 0.987 | locus YCR088W, strain abp1, active compounds read low 0.983 | locus YDL005C, strain med2, active compounds read low 0.974 | locus YDL035C, strain GPR1, active compounds read low 1.01 | locus YDL040C, strain nat1, active compounds read low 0.987 | locus YDL074C, strain BRE1, active compounds read low 0.973 | locus YDL101C, strain DUN1, active compounds read low 0.976 | locus YDL134C, strain PPH21, active compounds read low 0.983 | locus YDL185W, strain tfp1, active compounds read low 0.977 | locus YDL192W, strain arf1, active compounds read low 0.984 | locus YDR001C, strain nth1, active compounds read low 0.986 | locus YDR069C, strain doa4, active compounds read low 0.995 | locus YDR101C, strain arx1, active compounds read low 0.984 | locus YDR137W, strain rgp1, active compounds read low 1.01 | locus YDR150W, strain NUM1, active compounds read low 0.993 | locus YDR159W, strain sac3, active compounds read low 0.989 | locus YDR162C, strain NBP2, active compounds read low 0.99 | locus YDR195W, strain ref2 0.98 | locus YDR297W, strain sur2, active compounds read low 0.989 | locus YDR318W, strain mcm21, active compounds read low 0.987 | locus YDR334W, strain swr1, active compounds read low 0.975 | locus YDR335W, strain msn5, active compounds read low 0.995 | locus YDR388W, active compounds read low 0.984 | locus YDR392W, strain spt3, active compounds read low 0.95 | locus YDR502C, strain sam2, active compounds read low 0.993 | locus YEL003W, strain gim4, active compounds read low 0.992 | locus YEL037C, strain rad23, active compounds read low 0.984 | locus YEL061C, strain CIN8 (second series), active compounds read low 0.99 | locus YEL061C, strain CIN8, active compounds read low 0.997 | locus YER015W, strain faa2, active compounds read low 0.99 | locus YER016W, strain bim1, active compounds read low 0.999 | locus YER110C, active compounds read low 0.979 | locus YER111C, strain swi4, active compounds read low 0.982 | locus YER155C, strain BEM2 (second series), active compounds read low 0.98 | locus YER155C, strain BEM2, active compounds read low 0.989 | locus YER167W, strain BCK2, active compounds read low 1 | locus YFR010W, strain ubp6, active compounds read low 0.977 | locus YGL078C, strain dbp3, active compounds read low 0.991 | locus YGL086W, strain mad1, active compounds read low 1 | locus YGL167C, strain pmr1, active compounds read low 0.978 | locus YGL173C, strain kem1, active compounds read low 0.98 | locus YGL227W, strain vid30, active compounds read low 0.98 | locus YGL240W, strain doc1, active compounds read low 0.985 | locus YGL248W, strain PDE1, active compounds read low 0.985 | locus YGL253W, strain hxk2, active compounds read low 0.984 | locus YGR078C, strain PAC10, active compounds read low 0.981 | locus YGR135W, strain pre9, active compounds read low 0.974 | locus YGR229C, strain SMI1, active compounds read low 1.01 | locus YGR252W, strain gcn5, active compounds read low 1.07 | locus YHR013C, strain ard1, active compounds read low 0.977 | locus YHR027C, strain rpn1, active compounds read low 0.979 | locus YHR030C, strain SLT2, active compounds read low 0.994 | locus YHR079C, strain IRE1 (second series), active compounds read low 0.975 | locus YHR094C, strain hxt1, active compounds read low 0.988 | locus YHR129C, strain ARP1, active compounds read low 0.987 | locus YHR142W, strain chs7, active compounds read low 0.98 | locus YHR200W, strain rpn10, active compounds read low 0.978 | locus YIL066C, strain RNR3, active compounds read low 0.974 | locus YIL073C, strain SPO22, active compounds read low 0.981 | locus YIL125W, strain kgd1, active compounds read low 0.998 | locus YIR030C, strain dcg1, active compounds read low 0.981 | locus YJL092W, strain hpr5, active compounds read low 0.986 | locus YJL095W, strain BCK1 (second series), active compounds read low 0.99 | locus YJL095W, strain BCK1, active compounds read low 0.971 | locus YJL115W, strain asf1, active compounds read low 0.984 | locus YJL129C, strain trk1, active compounds read low 0.996 | locus YJL134W, strain LCB3, active compounds read low 0.994 | locus YJL154C, strain vps35, active compounds read low 0.98 | locus YJL164C, strain tpk1, active compounds read low 0.993 | locus YJL166W, strain qcr8, active compounds read low 1 | locus YJL168C, strain set2, active compounds read low 0.984 | locus YJL187C, strain SWE1 (second series), active compounds read low 0.964 | locus YJL187C, strain SWE1, active compounds read low 0.988

— PubChem BioAssay AID1159580 (chemical genetic matrix, 2015)
